Data as given in PubChem BioAssay (Tox21).
Several values for one entry are separate records, joined by “and”; a condition that tells them apart may be missing. Identical values can stand only once. Values without a mark were called inactive. A call without a number means that no potency is given here. Activity calls are given as the source filed them. The call rests on the fitted dose curve.

The compounds below were run against Thyrotropin-releasing hormone receptor (Homo sapiens) (UniProt P34981) (assay: qHTS assay to identify small molecule agonists of the thyrotropin-releasing hormone receptor (TRHR) signaling pathway (AID 1346891;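 on activation: HEK293 cells expressing TRHR with calcium dye readout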)). Details: TRHR-HEK293 calcium fluorescence, agonist mode; series mostly up to 57.6 µM; activation: at the top concentration.
Text: National Center for Advancing Translational Sciences [NCATS] NIH Chemical Genomics Center [NCGC] U.S. Environmental Protection Agency [EPA] National Institutes of Environmental Health Sciences [NIEHS] National Toxicology Program [NTP] Assay overview: Thyrotropin-releasing hormone (TRH) receptor (TRHR) is a G-protein-coupled receptor which binds the tripeptide thyrotropin releasing hormone. TRHR is found in the brain and, when bound by TRH, acts (through phospholipase C) to increase intracellular inositol trisphosphate. It plays a crucial role in the anterior pituitary where it controls the synthesis and secretion of thyroid stimulating hormone and prolactin. The TRHR-Hek293 assay is a cell-based assay, and it has the potential to screen G protein-coupled receptors. A compound/drug can either activate (agonist) or suppress (antagonist) GPCRs that can be monitored by levels of intracellular calcium. Using this assay, the Tox21 10K compound library was screened to identify potential TRHR agonists.
Assay Protocol Summary: The TRHR-Hek293 cells were dispensed at 1500cells/4uL/well in 1536-well black-clear bottom plates using a Multidrop dispenser. After the assay plates were incubated at a 37 C/5% CO2 incubator for 18 hours, 4 uL of Dye-Loading Solution was added to each well. The plates were incubated at 37 C for 2 hours. For agonist mode, 23 nL of compounds dissolved in DMSO, positive controls or DMSO only was transferred to the assay plate by a pin tool. The fluorescence intensity in the plates was measured using FDSS 7000EX kinetic plate reader for 3 min at 1 sec intervals. Each test compound was measured at 15 concentrations and in triplicates.
Potency means the concentration at half of the fitted maximal effect.

Thyrotropin-releasing hormone receptor (Homo sapiens), sequence (P34981 whole entry, looked up): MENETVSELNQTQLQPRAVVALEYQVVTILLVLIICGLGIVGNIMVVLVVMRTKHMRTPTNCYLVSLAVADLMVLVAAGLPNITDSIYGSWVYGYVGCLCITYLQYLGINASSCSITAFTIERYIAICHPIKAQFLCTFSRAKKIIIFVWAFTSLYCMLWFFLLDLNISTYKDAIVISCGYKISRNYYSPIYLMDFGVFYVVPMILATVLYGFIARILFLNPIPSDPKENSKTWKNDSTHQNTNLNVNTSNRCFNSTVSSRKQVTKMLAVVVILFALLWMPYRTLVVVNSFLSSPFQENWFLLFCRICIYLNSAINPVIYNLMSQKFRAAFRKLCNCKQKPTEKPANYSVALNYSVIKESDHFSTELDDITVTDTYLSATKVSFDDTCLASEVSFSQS

| Structure (SMILES) | activation | Potency |
| --- | --- | --- |
| CCCCCCCCCCCCCC[P+](CCCC)(CCCC)CCCC | 10.8% | – |
| CN(C)c1ccc(C(=C2C=CC(=[N+](C)C)C=C2)c2ccccc2)cc1 | – | inactive |
| C1COC(NC(C2CC2)C2CC2)=N1 | -0.579% [at 26.5 µM] | – |
| c1cnc2cc3c(cc2n1)C1CNCC3C1 | -0.06% [at 26.5 µM] | – |
| COC(=O)/C=C/c1ccccc1 | – | inactive |
| CC(=O)OCC1=C(C(=O)O)N2C(=O)[C@@H](NC(=O)Cc3cccs3)[C@H]2SC1 | -0.1% [at 26.5 µM] | – |
| CC(N)=O | -0.264% [at 150 µM] | – |
| CCN(CC)c1ccc2c(C)cc(=O)oc2c1 | – | inactive |
| [Cl][In]([Cl])[Cl] | – | inactive |
| CC(C)CCCCCCc1ccc(O)cc1 | – | inactive |
| CC(=O)C1=C(C)[C@@H]2C[C@@]3(C1)[C@H](C)CC[C@H]3C2(C)C | – | inactive |
| CC(C)(C)NCC(O)c1cc(O)cc(O)c1 (stereo not given) | 2.29% [at 26.5 µM] | – |
| Clc1ccc2c(c1)C(N1CCNCC1)=Nc1ccccc1O2 | – | inactive |
| CC(C)(C)NCC(O)COc1ccccc1OCC1CCCO1 (stereo not given) | 0.219% [at 26.5 µM] | – |
| C/C=C/c1ccc(OCC)c(O)c1 | – | inactive |
| CCCCCCCCCCCCc1ccccc1O | – | inactive |
| CNCCC(Oc1ccc(C(F)(F)F)cc1)c1ccccc1 (stereo not given) | – | inactive |
| CCCCCC(=O)O[C@]1(C(C)=O)CC[C@H]2[C@@H]3CCC4=CC(=O)CC[C@]4(C)[C@H]3CC[C@@]21C | – | inactive |
| C=C(C)C(=O)O | – | inactive |
| OCCOCCN1CCN(C(c2ccccc2)c2ccc(Cl)cc2)CC1 (stereo not given) | – | inactive |

| Structure (SMILES) | activation | Potency |
| --- | --- | --- |
| CC(C)CCOCc1ccccc1 | -0.599% | – |
| O=C1NCC2(CCN(CCc3ccccc3)CC2)O1 | 0.119% [at 26.5 µM] | – |
| NC(=Nc1ccccc1)Nc1ccccc1 | – | 7.76 µM (active) and 15.1 µM (active) |
| CCC(C)(C)C(=O)O[C@H]1C[C@@H](C)C=C2C=C[C@H](C)[C@H](CC[C@@H]3C[C@@H](O)CC(=O)O3)[C@H]21 | – | inactive |
| OCC(CO)N[C@H]1C[C@](O)(CO)[C@@H](O)[C@H](O)[C@H]1O | -0.141% [at 26.5 µM] | – |
| Nc1nc2ccccc2[nH]1 | – | inactive |
| CCn1c2ccccc2c2cc(N)ccc21 | – | inactive |
| CCCNC(C)C(=O)Nc1ccccc1C (stereo not given) | -0.0942% [at 26.5 µM] | – |
| COC(=O)c1cccc(C(=O)OC)c1 | -0.546% | – |
| CO[Si](OC)(OC)c1ccccc1 | 0.151% | – |
| CCOc1ccccc1C(N)=O | – | inactive |
| O=C1OC2(c3ccc(O)cc3Oc3cc(O)ccc32)c2ccccc21 | – | 155 nM (active) and 1.69 µM (active) |
| CC(=O)CC(C)=O | 0.244% | – |
| Cc1ccnc2c1NC(=O)c1cccnc1N2C1CC1 | – | inactive |
| CC(C)(c1ccccc1)c1ccc(Nc2ccc(C(C)(C)c3ccccc3)cc2)cc1 | – | inactive |
| NNCCc1ccccc1 | – | inactive |
| CC1COC(=O)O1 (stereo not given) | – | inactive |
| CC(C)(C)c1ccc(O)c(C(C)(C)C)c1 | 20.9% | – |
| CCCCN(CCO)CCCC | -0.0311% | – |
| CC(C)C(=O)c1c(C(C)C)nn2ccccc12 | 0.136% [at 26.5 µM] | – |
